What all share (assay): NCI-60 one-dose screen, 48 h (100 = growth as untreated, 0 = no growth, -100 = all killed)
What all share (settings): 10 µM unless noted

The subject of assay [1] is HCT-15 colon.
Assay [2] relates to HT29 colon.
The test system of assay [3] is SNB-19 CNS.
Assay [4] has as its system U251 CNS.
Assay [5] deals with PC-3 prostate.
Assay [6] has as its system SK-MEL-5 melanoma.
Assay [7] concerns UACC-62 melanoma.
Assay [8] relates to LOX IMVI melanoma.
In assay [9] the test system is SK-MEL-2 melanoma.
The test system of assay [10] is EKVX NSCLC.
Assay [11] relates to SN12C renal.
Assay [12] concerns UO-31 renal.
The subject of assay [13] is TK-10 renal.
For assay [14], the system named is ACHN renal.
The subject of assay [15] is A498 renal.
Assay [16] concerns CCRF-CEM leukemia.
In assay [17] the test system is MOLT-4 leukemia.
Assay [18] relates to CAKI-1 renal.
Assay [19] has as its system SK-MEL-28 melanoma.

Compounds without any hit were thinned out: in the full panel of roughly 83,000, 20% have a hit.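 Activity criterion: percent growth below 10, measured after cells in 96-well plates were exposed to a single compound concentration for 48 hours.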 Values without a mark were called inactive. Calls of active or inactive are those of the source.

In the case of `O=C(NCCCNc1nccc(-n2ccc3cccnc32)n1)c1c(F)cccc1F`, the growth in assay [1] is 99.9%; in assay [2] it was 104%; in assay [3], 95.7%; in [4] it was 102%; in assay [5] it was 96.8%; in assay [6], 99.2%. Moreover, the growth in assay [7] is 97.6%; in assay [8], 102%; in [9], 114%; in [10], 93.4%; in assay [11] it was 99.4%; in assay [12], 92%. The growth in assay [13] was 116%; in [14], 94.6%; in assay [15], 103%; in assay [16], 101%; in assay [17], 99.2%.

As for `Cc1cc(C2(c3cc(C)c(O)cc3C)OS(=O)(=O)c3ccccc32)c(C)cc1O`, the growth is 105% in assay [1]; 92.9% in assay [2]; 94.2% in assay [3]; 78% in [4]; 87.2% in assay [5]; 104% in assay [6]. Moreover, the growth was 90.9% in assay [7]; 105% in assay [8]; 111% in [9]; 105% in assay [10]; 96.7% in assay [11]; 69.4% in [12]. Also, the growth was 88.5% in assay [13]; 105% in assay [14]; 95.7% in [18]; 93.9% in assay [15]; 93.7% in assay [16]; 96.3% in assay [17].

Regarding `COc1cc(C(=O)/C=C/c2ccc3nc(-c4cc(F)cc(F)c4)sc3c2)cc(OC)c1OC`, the growth in [1] was 99.5%; in assay [2], 95.9%; in assay [3] it was 98.3%; in assay [4] it was 92.5%; in assay [5], 95.1%; in assay [6], 118%. The growth is 95.6% in assay [7]; 94.9% in assay [8]; 106% in assay [19]; 110% in [10]; 93% in assay [11]; 88.8% in assay [12]. The growth in [13] is 100%; in assay [14], 88.1%; in [18], 104%; in assay [15] it was 98.1%; in assay [17] it was 103%.

Consider `O=C(Nc1ccncc1)C(=O)c1cn(S(=O)(=O)c2ccc(Cl)cc2)c2ccccc12`, for which the growth in [1] is 26.6%; in [2] it was 2.91% (active); in [3] it was 44.7%; in assay [4], 31.3%; in assay [5], 41.7%; in assay [6], 17.1%. Moreover, the growth was 30.7% in assay [7]; 42.8% in assay [8]; 46.4% in assay [19]; 53.5% in [10]; 34% in assay [11]; 42.1% in assay [12]. Moreover, the growth in assay [13] is 81.9%; in assay [14] it was 52.8%; in assay [18], 44.9%; in assay [15], 53.6%; in [17] it was 48%.

For the compound `CCN1CCN(c2nc(NNC(=O)c3ccccc3)nc(N3CCN(C(c4ccccc4)c4ccccc4)CC3)n2)CC1`, the growth in assay [1] is 25.7%; in assay [2], 1.28% (active); in assay [3], 72.5%; in assay [4], 49.4%; in [5] it was 48.5%; in assay [6], -92.4% (active). Besides, the growth in [7] is 80%; in assay [8] it was -44.6% (active); in [9], 78.4%; in [10] it was 66.6%; in [11] it was 70.8%; in assay [12], 30.8%. Moreover, the growth was 95.1% in assay [13]; 81.1% in [14]; 42.7% in assay [18]; 39.4% in [16]; 8.93% (active) in assay [17].

Turning to `S=c1[nH]nc(-c2cc3ccc2CCc2ccc(cc2)CC3)n1-c1ccccc1`, the growth in assay [1] is 89.7%; in [2] it was 90.8%; in assay [3], 93.3%; in assay [4], 94.5%; in assay [5] it was 83.9%; in assay [6] it was 96.5%. The growth in [7] is 76.2%; in [8], 98%; in [9], 105%; in assay [10], 93.4%; in assay [11], 91.4%; in [12], 92.9%. Besides, the growth in [13] was -61.5% (active); in [14], 100%; in [18] it was 87.2%; in assay [15], 90.2%; in [16] it was 95.8%; in assay [17], 92.7%.

In the case of `Nc1ccc(C(=O)CSc2nc3ccccc3[nH]2)cc1`, the growth is 99.6% in [1]; 110% in [2]; 102% in assay [3]; 96.9% in assay [4]; 104% in assay [5]; 97.9% in [6]. The growth in assay [7] is 90.6%; in assay [8], 106%; in assay [9], 121%; in [10] it was 81.7%; in assay [11] it was 102%; in assay [12], 87.5%. In addition, the growth in assay [13] is 109%; in assay [14], 110%; in assay [18], 96.1%; in assay [15], 87.5%; in assay [16] it was 106%; in assay [17], 124%.

`COc1ccc(-c2ccc(-c3ccc(C(=N)N)s3)s2)cc1Cl`: the growth in assay [1] was -76% (active); in assay [2], -84% (active); in assay [3], 35.2%; in assay [4] it was -86.2% (active); in assay [5] it was -92% (active); in assay [6], 67.5%. Also, the growth is -92.1% (active) in [7]; 90.1% in [19]; 96.2% in assay [9]; 70.1% in assay [10]; -83.7% (active) in assay [11]; 81.4% in [12]. For the same compound, the growth is -45.1% (active) in [13]; 16.9% in assay [14]; 68.3% in assay [18]; 65.3% in assay [15]; -31.2% (active) in [16]; -57.3% (active) in assay [17].
